Experimental data published in ChEMBL document CHEMBL1961873, “Compounds: GSK PKIS; Assays: Nanosyn kinase panel” (2012).

Legend:
[1] = target: Tyrosine-protein kinase receptor UFO (Homo sapiens) (UniProt P30530); settings: at 1 µM
[2] = target: Tyrosine-protein kinase Blk (Homo sapiens) (UniProt P51451); settings: at 0.1 µM
[3] = target: Tyrosine-protein kinase Blk (Homo sapiens) (UniProt P51451); settings: at 1 µM
[4] = target: T1, Cytoplasmic tyrosine-protein kinase BMX (Homo sapiens) (UniProt P51813); settings: at 0.1 µM
T1 sequence (whole entry): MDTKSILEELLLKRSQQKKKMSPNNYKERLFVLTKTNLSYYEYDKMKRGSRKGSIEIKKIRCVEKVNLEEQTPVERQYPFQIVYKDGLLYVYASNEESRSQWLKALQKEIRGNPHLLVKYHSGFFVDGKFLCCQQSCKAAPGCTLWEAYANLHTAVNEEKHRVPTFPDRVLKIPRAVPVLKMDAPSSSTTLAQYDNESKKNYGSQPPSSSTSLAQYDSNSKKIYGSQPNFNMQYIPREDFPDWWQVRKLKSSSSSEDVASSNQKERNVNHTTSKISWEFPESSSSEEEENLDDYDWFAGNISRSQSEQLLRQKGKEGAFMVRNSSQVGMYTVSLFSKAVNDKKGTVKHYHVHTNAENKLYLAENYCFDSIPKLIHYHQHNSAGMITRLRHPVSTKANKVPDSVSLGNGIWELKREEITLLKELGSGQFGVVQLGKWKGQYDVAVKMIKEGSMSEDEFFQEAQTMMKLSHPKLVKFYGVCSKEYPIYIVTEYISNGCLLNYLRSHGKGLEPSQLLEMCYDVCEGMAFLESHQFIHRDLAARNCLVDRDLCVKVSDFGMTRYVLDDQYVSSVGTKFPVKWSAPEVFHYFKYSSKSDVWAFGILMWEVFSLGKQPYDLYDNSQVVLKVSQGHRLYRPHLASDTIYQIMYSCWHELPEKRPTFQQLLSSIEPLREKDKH

[5] = target: T1, Cytoplasmic tyrosine-protein kinase BMX (Homo sapiens); settings: at 1 µM
[6] = target: Protein-tyrosine kinase 6 (Homo sapiens) (UniProt Q13882); settings: at 0.1 µM
Protein-tyrosine kinase 6 (Homo sapiens), sequence (Q13882 whole entry, looked up): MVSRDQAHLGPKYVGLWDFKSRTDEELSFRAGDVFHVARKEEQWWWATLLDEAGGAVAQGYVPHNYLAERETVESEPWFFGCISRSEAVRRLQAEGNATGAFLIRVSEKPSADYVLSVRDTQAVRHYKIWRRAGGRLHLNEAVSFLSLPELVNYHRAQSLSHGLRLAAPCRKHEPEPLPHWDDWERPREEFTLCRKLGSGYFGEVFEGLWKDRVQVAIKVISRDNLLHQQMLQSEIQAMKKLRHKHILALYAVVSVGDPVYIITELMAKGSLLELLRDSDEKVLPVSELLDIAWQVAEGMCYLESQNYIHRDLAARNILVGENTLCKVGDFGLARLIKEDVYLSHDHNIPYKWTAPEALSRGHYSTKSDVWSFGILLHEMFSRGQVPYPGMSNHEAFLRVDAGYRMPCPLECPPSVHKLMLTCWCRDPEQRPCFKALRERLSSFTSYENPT

[7] = target: Protein-tyrosine kinase 6 (Homo sapiens) (UniProt Q13882); settings: at 1 µM
[8] = target: Tyrosine-protein kinase BTK (Homo sapiens) (UniProt Q06187); settings: at 0.1 µM
[9] = target: Tyrosine-protein kinase BTK (Homo sapiens) (UniProt Q06187); settings: at 1 µM
[10] = target: Tyrosine-protein kinase CSK (Homo sapiens) (UniProt P41240); settings: at 0.1 µM
[11] = target: Tyrosine-protein kinase CSK (Homo sapiens) (UniProt P41240); settings: at 1 µM
[12] = target: T2, Discoidin domain-containing receptor 2 (Homo sapiens) (UniProt Q16832); settings: at 0.1 µM
T2 sequence (whole entry): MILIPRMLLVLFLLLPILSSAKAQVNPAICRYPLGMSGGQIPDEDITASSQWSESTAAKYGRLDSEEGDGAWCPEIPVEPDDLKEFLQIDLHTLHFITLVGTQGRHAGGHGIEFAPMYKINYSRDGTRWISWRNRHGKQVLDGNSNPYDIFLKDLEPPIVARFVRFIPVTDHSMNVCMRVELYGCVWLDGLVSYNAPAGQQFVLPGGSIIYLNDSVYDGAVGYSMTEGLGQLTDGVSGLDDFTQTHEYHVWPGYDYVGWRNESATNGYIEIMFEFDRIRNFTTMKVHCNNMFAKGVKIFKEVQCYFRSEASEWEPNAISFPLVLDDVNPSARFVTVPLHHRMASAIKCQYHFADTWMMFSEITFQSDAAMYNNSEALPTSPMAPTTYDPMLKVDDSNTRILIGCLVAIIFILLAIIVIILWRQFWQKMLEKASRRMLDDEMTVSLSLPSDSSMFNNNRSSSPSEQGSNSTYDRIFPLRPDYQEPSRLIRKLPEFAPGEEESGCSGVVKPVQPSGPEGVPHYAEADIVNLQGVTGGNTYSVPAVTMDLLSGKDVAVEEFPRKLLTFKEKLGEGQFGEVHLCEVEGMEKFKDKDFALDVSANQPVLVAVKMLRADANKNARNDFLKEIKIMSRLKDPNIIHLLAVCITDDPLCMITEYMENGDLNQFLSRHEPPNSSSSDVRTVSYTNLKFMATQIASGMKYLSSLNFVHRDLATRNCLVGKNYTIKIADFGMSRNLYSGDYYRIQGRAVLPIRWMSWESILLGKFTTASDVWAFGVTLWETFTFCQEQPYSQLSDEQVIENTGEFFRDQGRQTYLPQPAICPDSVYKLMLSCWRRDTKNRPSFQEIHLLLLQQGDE

[13] = target: T2, Discoidin domain-containing receptor 2 (Homo sapiens); settings: at 1 µM
[14] = target: Epidermal growth factor receptor (Homo sapiens) (UniProt P00533); settings: at 0.1 µM
Epidermal growth factor receptor (Homo sapiens), sequence (P00533 whole entry): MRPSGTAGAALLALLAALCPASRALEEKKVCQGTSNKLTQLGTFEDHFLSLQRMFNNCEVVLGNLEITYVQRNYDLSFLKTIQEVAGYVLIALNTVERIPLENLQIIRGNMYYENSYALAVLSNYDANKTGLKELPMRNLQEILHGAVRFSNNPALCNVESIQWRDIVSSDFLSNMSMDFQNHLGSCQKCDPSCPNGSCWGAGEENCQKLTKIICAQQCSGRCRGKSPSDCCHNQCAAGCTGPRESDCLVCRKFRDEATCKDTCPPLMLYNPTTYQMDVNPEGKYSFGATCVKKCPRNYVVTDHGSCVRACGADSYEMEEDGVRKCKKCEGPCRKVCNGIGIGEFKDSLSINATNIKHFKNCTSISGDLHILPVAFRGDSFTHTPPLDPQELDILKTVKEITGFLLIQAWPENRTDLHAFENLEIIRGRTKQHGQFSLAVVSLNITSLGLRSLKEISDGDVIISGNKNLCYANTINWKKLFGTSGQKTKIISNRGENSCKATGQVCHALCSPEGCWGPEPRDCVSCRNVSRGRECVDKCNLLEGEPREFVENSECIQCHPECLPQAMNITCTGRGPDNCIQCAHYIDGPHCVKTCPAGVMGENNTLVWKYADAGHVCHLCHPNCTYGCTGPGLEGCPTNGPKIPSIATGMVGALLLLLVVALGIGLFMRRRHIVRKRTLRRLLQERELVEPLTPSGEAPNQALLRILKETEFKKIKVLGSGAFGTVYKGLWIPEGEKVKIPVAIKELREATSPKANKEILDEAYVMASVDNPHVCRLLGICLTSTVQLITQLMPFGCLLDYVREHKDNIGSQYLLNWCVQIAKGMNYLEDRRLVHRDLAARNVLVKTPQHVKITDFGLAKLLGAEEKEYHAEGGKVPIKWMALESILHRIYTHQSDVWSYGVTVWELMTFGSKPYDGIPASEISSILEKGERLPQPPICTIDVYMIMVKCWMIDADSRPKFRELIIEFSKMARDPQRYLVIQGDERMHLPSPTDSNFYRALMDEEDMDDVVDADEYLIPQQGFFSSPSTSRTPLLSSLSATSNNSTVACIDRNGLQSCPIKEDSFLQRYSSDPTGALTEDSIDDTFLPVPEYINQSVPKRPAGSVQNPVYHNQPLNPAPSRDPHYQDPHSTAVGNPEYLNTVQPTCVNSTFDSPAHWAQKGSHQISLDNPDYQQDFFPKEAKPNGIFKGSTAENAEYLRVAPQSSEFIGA

[15] = target: Epidermal growth factor receptor (Homo sapiens) (UniProt P00533); settings: at 1 µM
[16] = tested on: Epidermal growth factor receptor (Homo sapiens), P00533 [L858R]; settings: at 0.1 µM
Epidermal growth factor receptor (Homo sapiens), P00533 [L858R], sequence (P00533 whole entry L858R): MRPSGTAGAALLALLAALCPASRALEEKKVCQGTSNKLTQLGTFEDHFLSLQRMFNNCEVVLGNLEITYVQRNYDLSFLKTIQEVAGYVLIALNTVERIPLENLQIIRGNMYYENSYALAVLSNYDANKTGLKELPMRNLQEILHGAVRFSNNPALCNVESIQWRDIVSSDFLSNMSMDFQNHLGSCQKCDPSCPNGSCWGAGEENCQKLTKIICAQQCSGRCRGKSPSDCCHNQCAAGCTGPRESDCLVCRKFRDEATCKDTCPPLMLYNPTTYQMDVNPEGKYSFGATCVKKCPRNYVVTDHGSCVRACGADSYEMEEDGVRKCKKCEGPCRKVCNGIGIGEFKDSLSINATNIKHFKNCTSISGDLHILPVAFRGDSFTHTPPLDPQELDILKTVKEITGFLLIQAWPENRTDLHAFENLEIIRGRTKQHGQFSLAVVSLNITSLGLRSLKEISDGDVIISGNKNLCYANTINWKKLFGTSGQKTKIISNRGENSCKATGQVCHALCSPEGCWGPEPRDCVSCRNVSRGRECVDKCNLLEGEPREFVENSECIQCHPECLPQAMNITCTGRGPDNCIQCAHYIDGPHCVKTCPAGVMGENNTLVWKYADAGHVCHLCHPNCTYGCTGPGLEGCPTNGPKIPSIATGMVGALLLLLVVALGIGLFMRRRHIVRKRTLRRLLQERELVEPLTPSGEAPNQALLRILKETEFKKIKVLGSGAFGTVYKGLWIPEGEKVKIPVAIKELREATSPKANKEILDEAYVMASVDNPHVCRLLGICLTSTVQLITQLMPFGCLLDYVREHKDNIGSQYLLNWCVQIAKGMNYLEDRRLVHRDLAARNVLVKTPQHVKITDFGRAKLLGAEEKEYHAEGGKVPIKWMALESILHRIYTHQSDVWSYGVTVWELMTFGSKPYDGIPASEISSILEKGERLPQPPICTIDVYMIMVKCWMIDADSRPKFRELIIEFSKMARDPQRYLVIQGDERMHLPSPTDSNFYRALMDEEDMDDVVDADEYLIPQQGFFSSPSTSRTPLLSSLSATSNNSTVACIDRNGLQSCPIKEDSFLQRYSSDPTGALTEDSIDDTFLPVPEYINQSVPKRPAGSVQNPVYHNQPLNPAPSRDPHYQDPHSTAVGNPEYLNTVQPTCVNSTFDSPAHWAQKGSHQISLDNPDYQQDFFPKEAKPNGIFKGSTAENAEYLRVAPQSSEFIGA

[17] = tested on: Epidermal growth factor receptor (Homo sapiens), P00533 [L858R]; settings: at 1 µM
[18] = tested on: Epidermal growth factor receptor (Homo sapiens), P00533 [L861Q]; settings: at 0.1 µM
Epidermal growth factor receptor (Homo sapiens), P00533 [L861Q], sequence (P00533 whole entry L861Q): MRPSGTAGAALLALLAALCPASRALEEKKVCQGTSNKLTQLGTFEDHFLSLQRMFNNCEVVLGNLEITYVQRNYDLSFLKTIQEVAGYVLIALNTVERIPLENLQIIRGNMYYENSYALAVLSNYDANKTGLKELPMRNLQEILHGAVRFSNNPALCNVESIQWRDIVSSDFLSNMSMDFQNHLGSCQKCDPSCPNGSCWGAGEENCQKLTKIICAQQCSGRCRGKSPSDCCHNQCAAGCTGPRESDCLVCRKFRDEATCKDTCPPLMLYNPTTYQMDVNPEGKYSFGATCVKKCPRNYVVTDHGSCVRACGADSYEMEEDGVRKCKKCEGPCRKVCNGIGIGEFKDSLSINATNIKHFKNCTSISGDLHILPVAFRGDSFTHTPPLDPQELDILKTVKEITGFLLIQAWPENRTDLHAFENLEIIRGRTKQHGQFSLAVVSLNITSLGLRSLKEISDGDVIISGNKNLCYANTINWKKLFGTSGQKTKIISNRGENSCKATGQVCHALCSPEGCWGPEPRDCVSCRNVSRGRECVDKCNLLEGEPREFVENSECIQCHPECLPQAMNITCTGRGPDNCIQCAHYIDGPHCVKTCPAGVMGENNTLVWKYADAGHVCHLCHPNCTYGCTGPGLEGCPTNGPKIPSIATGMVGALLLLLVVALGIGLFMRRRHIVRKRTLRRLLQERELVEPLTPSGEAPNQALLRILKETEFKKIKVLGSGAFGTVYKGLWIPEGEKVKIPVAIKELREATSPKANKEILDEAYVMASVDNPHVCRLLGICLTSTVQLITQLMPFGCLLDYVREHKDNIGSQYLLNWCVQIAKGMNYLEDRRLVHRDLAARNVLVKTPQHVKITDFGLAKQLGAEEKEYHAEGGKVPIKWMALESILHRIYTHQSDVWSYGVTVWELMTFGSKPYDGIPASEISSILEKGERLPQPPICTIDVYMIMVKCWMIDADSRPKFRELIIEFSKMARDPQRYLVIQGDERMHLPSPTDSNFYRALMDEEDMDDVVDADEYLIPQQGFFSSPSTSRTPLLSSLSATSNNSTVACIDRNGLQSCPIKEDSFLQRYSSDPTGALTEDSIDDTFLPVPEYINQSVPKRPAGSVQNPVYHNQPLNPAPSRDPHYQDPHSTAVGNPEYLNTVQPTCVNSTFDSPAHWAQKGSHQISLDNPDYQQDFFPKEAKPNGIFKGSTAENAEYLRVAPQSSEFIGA

[19] = tested on: Epidermal growth factor receptor (Homo sapiens), P00533 [L861Q]; settings: at 1 µM
[20] = tested on: Epidermal growth factor receptor (Homo sapiens), P00533 [T790M]; settings: at 0.1 µM

Tyrosine-protein kinase receptor UFO (Homo sapiens), sequence (P30530 whole entry): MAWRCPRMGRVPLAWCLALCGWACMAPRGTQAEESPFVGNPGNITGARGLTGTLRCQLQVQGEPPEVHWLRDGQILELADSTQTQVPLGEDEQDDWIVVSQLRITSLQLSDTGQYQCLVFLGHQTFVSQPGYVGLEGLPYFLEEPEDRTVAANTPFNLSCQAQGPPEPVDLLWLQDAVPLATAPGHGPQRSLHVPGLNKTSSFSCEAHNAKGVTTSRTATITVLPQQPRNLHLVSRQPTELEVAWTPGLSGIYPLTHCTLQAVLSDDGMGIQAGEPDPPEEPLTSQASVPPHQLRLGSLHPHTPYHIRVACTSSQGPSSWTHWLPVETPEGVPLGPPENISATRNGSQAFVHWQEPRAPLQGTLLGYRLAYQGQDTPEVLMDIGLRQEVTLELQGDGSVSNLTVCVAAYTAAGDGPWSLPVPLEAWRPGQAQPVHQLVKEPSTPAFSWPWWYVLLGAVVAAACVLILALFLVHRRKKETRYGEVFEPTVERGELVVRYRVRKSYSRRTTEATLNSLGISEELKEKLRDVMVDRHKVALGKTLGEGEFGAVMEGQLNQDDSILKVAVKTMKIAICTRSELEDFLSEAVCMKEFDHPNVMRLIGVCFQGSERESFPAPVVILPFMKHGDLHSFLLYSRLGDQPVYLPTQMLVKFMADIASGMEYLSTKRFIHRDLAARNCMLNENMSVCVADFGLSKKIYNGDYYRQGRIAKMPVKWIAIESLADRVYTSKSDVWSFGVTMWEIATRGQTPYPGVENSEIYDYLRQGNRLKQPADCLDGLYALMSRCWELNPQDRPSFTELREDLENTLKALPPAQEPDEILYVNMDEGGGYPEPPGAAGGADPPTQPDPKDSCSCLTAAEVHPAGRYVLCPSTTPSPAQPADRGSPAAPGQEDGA

Compound | inhibition [1] [%] | inhibition [2] [%] | inhibition [3] [%] | inhibition [4] [%] | inhibition [5] [%] | inhibition [6] [%] | inhibition [7] [%] | inhibition [8] [%] | inhibition [9] [%] | inhibition [10] [%] | inhibition [11] [%] | inhibition [12] [%] | inhibition [13] [%] | inhibition [14] [%] | inhibition [15] [%] | inhibition [16] [%] | inhibition [17] [%] | inhibition [18] [%] | inhibition [19] [%] | inhibition [20] [%]
O=C1NC(=O)C(c2ccccc2Cl)=C1Nc1cccc(O)c1 | -1.28 | 1.66 | 4.61 | 2.35 | 4.21 | 3.64 | 2.79 | 0.01 | 1.37 | 1.31 | 3.08 | -0.34 | -0.1 | 2.49 | 5.23 | 3.81 | 3.71 | 0.72 | 3.71 | 1.27
CS(=O)(=O)CCNCc1nc(-c2ccc3ncnc(Nc4ccc(F)c(Cl)c4)c3c2)cs1 | 0.38 | 1.92 | 7.95 | 0.99 | 7.67 | 1.05 | 5.15 | 0.64 | 4.51 | 2.86 | 5.64 | 7.7 | 10.9 | – | – | – | – | – | – | –
Fc1cccc(COc2ccc(Nc3ncnc4sc(-c5cccs5)cc34)cc2Cl)c1 | 1.51 | 1.15 | 3.35 | 1.58 | 4.35 | -1.94 | 2.02 | -0.95 | -0.95 | 2.73 | 3.11 | -0.48 | 0.6 | – | – | – | – | – | – | –
CCn1c(-c2nonc2N)nc2ccncc21 | 1.22 | 0.68 | 2.01 | 3.88 | -0.38 | -0.74 | -3.65 | -0.43 | 1.46 | -1.68 | -5.08 | 0.25 | 0.08 | 0.86 | 2.64 | -3.87 | -4.06 | 0.79 | -0.98 | -0.65
CC1=C(C(=O)Nc2ccc3[nH]ncc3c2)C(c2ccc(F)cc2)NC(=O)N1 (stereo unspecified) | -2.9 | 0.5 | 3.91 | -3.23 | 1.24 | 1.78 | 5.55 | -0.15 | -1.83 | 0.78 | 1.35 | 0.44 | 0.08 | -0.6 | 1.27 | 3.85 | 4.77 | 2.31 | 1.33 | 0.71
CN(C)c1cc2c(Nc3ccc4nc(Cc5ccccc5)[nH]c4c3)ncnc2cn1 | -3.19 | 5.31 | 26.3 | 1.17 | 21.5 | 4.68 | 6.35 | 1.64 | 4.82 | 17.4 | 55.3 | 3.16 | 7.23 | 66.6 | 77.6 | 16.1 | 48.1 | 27.3 | 40.3 | 3.48
CCn1c(-c2nonc2N)nc2c(C#CC(C)(C)O)nc(CN3CCCC3)cc21 | 1.53 | -0.49 | 0.66 | 2.82 | -1.55 | -2.67 | -1.74 | -1.44 | -1.15 | -0.07 | -4.12 | 1.3 | 5.64 | 1.34 | 1.12 | -0.22 | -1.48 | -1.77 | -4.01 | -2.21
